In paper PMC9838217, “Structure of SALL4 zinc finger domain reveals link between AT-rich DNA binding and Okihiro syndrome” one finds binding signal data, which are given here for 30 sequences.

Where a chain is given by its changes, count along the chain named.

Common to all, as to assay: HT-SELEX; high values mean tight binding
Common to all, as to conditions: protein: recombinant; vector His6-GST; dsDNA, one strand shown

One assay deals with T1, SALL4 ZFC4 WT (HT-SELEX) (Mus musculus, UniProt Q8BX22 870-940).
T1 sequence: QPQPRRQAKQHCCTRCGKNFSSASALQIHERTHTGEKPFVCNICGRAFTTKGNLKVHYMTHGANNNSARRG
In a few lines: (§1)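 A 100 µl reaction of 10 mM Tris–HCl pH 7.5, 50 mM NaCl, poly(dI-dC) and DTT held purified recombinant mouse SALL4 zinc finger cluster 4 (residues 870–940, 1 µg) and library DNA (1.5 µg first cycle, 200 ng later) for 10 min at room temperature. Complexes captured on Ni2+ beads were washed, PCR-amplified and reselected for up to 6 cycles, in triplicate, then MiSeq-sequenced and scanned for 6-mers. Binding signal is the read fraction of each canonical k-mer expressed as fold change over the initial random library.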

Assay [1] has as its target T2, SALL4 ZFC4 R900W (HT-SELEX) (Mus musculus, UniProt Q8BX22 870-940, R900W).
T2 sequence: T1 sequence with R31W
The method, boiled down: as §1

Assay [2] addresses T3, SALL4 ZFC4 G921D (HT-SELEX) (Mus musculus, UniProt Q8BX22 870-940, G921D).
T3 sequence: T1 sequence with G52D
In a few lines: as §1

Consider ACAATC, for which the binding signal in the assay with SALL4 ZFC4 WT (HT-SELEX) amounted to 1.25 ± 0.051 fold-change vs cycle 0; in assay [1] it was 1.38 ± 0.0687 fold-change vs cycle 0; in assay [2], 1.36 ± 0.0869 fold-change vs cycle 0.

For CAAGTA, the binding signal with SALL4 ZFC4 WT (HT-SELEX) turned out to be 1.28 ± 0.0466 fold-change vs cycle 0; in assay [1], 1.42 ± 0.0751 fold-change vs cycle 0; in assay [2], 1.34 ± 0.0943 fold-change vs cycle 0.

Take ACACTG: the figures for the binding signal (with SALL4 ZFC4 WT (HT-SELEX); in assay [1]; in assay [2]) were 0.743 ± 0.0572 fold-change vs cycle 0, 0.877 ± 0.0574 fold-change vs cycle 0 and 0.908 ± 0.0148 fold-change vs cycle 0, respectively.

Regarding TCCGAA, the binding signal in the assay with SALL4 ZFC4 WT (HT-SELEX) was found to be 0.618 ± 0.0382 fold-change vs cycle 0; in assay [1], 0.692 ± 0.0361 fold-change vs cycle 0; in assay [2] it was 0.791 ± 0.046 fold-change vs cycle 0.

Take ATATCG: the binding signal with SALL4 ZFC4 WT (HT-SELEX) came out at 1.31 ± 0.0501 fold-change vs cycle 0; in assay [1] it was 1.15 ± 0.0369 fold-change vs cycle 0; in assay [2], 1.194 ± 0.00992 fold-change vs cycle 0.

Turning to AGGGAA, the binding signal worked out at 0.891 ± 0.0417 fold-change vs cycle 0 with SALL4 ZFC4 WT (HT-SELEX), 1.01 ± 0.045 fold-change vs cycle 0 in assay [1] and 0.989 ± 0.0164 fold-change vs cycle 0 in assay [2].

As for CAAAAC, the binding signal in the assay with SALL4 ZFC4 WT (HT-SELEX) came to 0.936 ± 0.0391 fold-change vs cycle 0; in assay [1], 1.06 ± 0.0573 fold-change vs cycle 0; in assay [2], 1.08 ± 0.0366 fold-change vs cycle 0.

As for AGAGCA, the binding signal with SALL4 ZFC4 WT (HT-SELEX) turned out to be 0.756 ± 0.0413 fold-change vs cycle 0; in assay [1], 0.893 ± 0.0729 fold-change vs cycle 0; in assay [2], 0.98 ± 0.0193 fold-change vs cycle 0.

In the case of AACGAC, the figures for the binding signal (in the assay with SALL4 ZFC4 WT (HT-SELEX); in assay [1]; in assay [2]) were 0.568 ± 0.0525 fold-change vs cycle 0, 0.668 ± 0.0478 fold-change vs cycle 0 and 0.771 ± 0.0138 fold-change vs cycle 0, respectively.

Consider ATAGAA, for which the binding signal was determined as 2.33 ± 0.17 fold-change vs cycle 0 in the assay with SALL4 ZFC4 WT (HT-SELEX), 2.13 ± 0.133 fold-change vs cycle 0 in assay [1] and 1.83 ± 0.226 fold-change vs cycle 0 in assay [2].

Regarding CGAATA, the binding signal with SALL4 ZFC4 WT (HT-SELEX) was 1.1 ± 0.0554 fold-change vs cycle 0; in assay [1], 1.13 ± 0.0519 fold-change vs cycle 0; in assay [2], 1.14 ± 0.0398 fold-change vs cycle 0.

As for ATGAGC, the binding signal with SALL4 ZFC4 WT (HT-SELEX) came to 0.659 ± 0.0207 fold-change vs cycle 0; in assay [1] it was 0.736 ± 0.0172 fold-change vs cycle 0; in assay [2], 0.836 ± 0.0347 fold-change vs cycle 0.

Turning to CCTAGA, the binding signal with SALL4 ZFC4 WT (HT-SELEX) is 0.844 ± 0.0425 fold-change vs cycle 0; in assay [1] it was 0.937 ± 0.0552 fold-change vs cycle 0; in assay [2] it was 0.97 ± 0.04 fold-change vs cycle 0.

Turning to ATCAAT, the values for the binding signal (with SALL4 ZFC4 WT (HT-SELEX); in assay [1]; in assay [2]) were 2.28 ± 0.171 fold-change vs cycle 0, 2.07 ± 0.0713 fold-change vs cycle 0 and 1.9 ± 0.133 fold-change vs cycle 0, respectively.

As to AAGCAT, the binding signal was found to be 1.23 ± 0.027 fold-change vs cycle 0 with SALL4 ZFC4 WT (HT-SELEX), 1.26 ± 0.0143 fold-change vs cycle 0 in assay [1] and 1.273 ± 0.011 fold-change vs cycle 0 in assay [2].

In the case of AGTACG, the binding signal with SALL4 ZFC4 WT (HT-SELEX) amounted to 0.724 ± 0.0595 fold-change vs cycle 0; in assay [1], 0.83 ± 0.0465 fold-change vs cycle 0; in assay [2] it was 0.871 ± 0.0406 fold-change vs cycle 0.

As for TGGACA, the binding signal with SALL4 ZFC4 WT (HT-SELEX) turned out to be 0.662 ± 0.0418 fold-change vs cycle 0; in assay [1], 0.761 ± 0.0205 fold-change vs cycle 0; in assay [2] it was 0.847 ± 0.0377 fold-change vs cycle 0.

As to ACGTAG, the binding signal came out at 0.7133 ± 0.00555 fold-change vs cycle 0 with SALL4 ZFC4 WT (HT-SELEX), 0.792 ± 0.0458 fold-change vs cycle 0 in assay [1] and 0.864 ± 0.0314 fold-change vs cycle 0 in assay [2].

Regarding GCCATA, the binding signal in the assay with SALL4 ZFC4 WT (HT-SELEX) was determined as 0.544 ± 0.0118 fold-change vs cycle 0; in assay [1], 0.556 ± 0.0265 fold-change vs cycle 0; in assay [2], 0.681 ± 0.0554 fold-change vs cycle 0.

Take AGGTCC: the results for the binding signal (in the assay with SALL4 ZFC4 WT (HT-SELEX); in assay [1]; in assay [2]) were 0.419 ± 0.0296 fold-change vs cycle 0, 0.53 ± 0.0164 fold-change vs cycle 0 and 0.632 ± 0.0514 fold-change vs cycle 0, respectively.

As for GAGACC, the values for the binding signal (with SALL4 ZFC4 WT (HT-SELEX); in assay [1]; in assay [2]) were 0.414 ± 0.0124 fold-change vs cycle 0, 0.5424 ± 0.00269 fold-change vs cycle 0 and 0.643 ± 0.0507 fold-change vs cycle 0, respectively.

Regarding GGACAA, the binding signal with SALL4 ZFC4 WT (HT-SELEX) was determined as 0.637 ± 0.0222 fold-change vs cycle 0; in assay [1], 0.742 ± 0.00957 fold-change vs cycle 0; in assay [2], 0.828 ± 0.043 fold-change vs cycle 0.

Take GGGTGA: the binding signal with SALL4 ZFC4 WT (HT-SELEX) was determined as 0.483 ± 0.00743 fold-change vs cycle 0; in assay [1] it was 0.541 ± 0.0302 fold-change vs cycle 0; in assay [2] it was 0.632 ± 0.0295 fold-change vs cycle 0.

Take ATAGCC: the binding signal with SALL4 ZFC4 WT (HT-SELEX) was 0.53 ± 0.0341 fold-change vs cycle 0; in assay [1] it was 0.6236 ± 0.00564 fold-change vs cycle 0; in assay [2], 0.747 ± 0.062 fold-change vs cycle 0.

AAGGCA: the values for the binding signal (with SALL4 ZFC4 WT (HT-SELEX); in assay [1]; in assay [2]) were 0.566 ± 0.0136 fold-change vs cycle 0, 0.683 ± 0.00728 fold-change vs cycle 0 and 0.777 ± 0.0437 fold-change vs cycle 0, respectively.

As for TGAACA, the figures for the binding signal (with SALL4 ZFC4 WT (HT-SELEX); in assay [1]; in assay [2]) were 1.29 ± 0.0296 fold-change vs cycle 0, 1.4 ± 0.0577 fold-change vs cycle 0 and 1.36 ± 0.0684 fold-change vs cycle 0, respectively.

Consider CATCCC, for which the binding signal amounted to 0.525 ± 0.0193 fold-change vs cycle 0 with SALL4 ZFC4 WT (HT-SELEX), 0.59 ± 0.0178 fold-change vs cycle 0 in assay [1] and 0.652 ± 0.049 fold-change vs cycle 0 in assay [2].

On to ACAGAC, for which the binding signal with SALL4 ZFC4 WT (HT-SELEX) was 0.687 ± 0.0257 fold-change vs cycle 0; in assay [1] it was 0.791 ± 0.00124 fold-change vs cycle 0; in assay [2] it was 0.865 ± 0.0133 fold-change vs cycle 0.

In the case of GCTAAC, the binding signal with SALL4 ZFC4 WT (HT-SELEX) was 0.704 ± 0.0424 fold-change vs cycle 0; in assay [1] it was 0.792 ± 0.0586 fold-change vs cycle 0; in assay [2], 0.89 ± 0.0355 fold-change vs cycle 0.

Turning to AAAAAC, the binding signal with SALL4 ZFC4 WT (HT-SELEX) came to 1.45 ± 0.0971 fold-change vs cycle 0; in assay [1], 1.49 ± 0.0832 fold-change vs cycle 0; in assay [2], 1.42 ± 0.0693 fold-change vs cycle 0.
